Drawing on PubChem BioAssay (EPA / NIEHS), this text covers outcome and AC50 for six molecules.

Structures are written as SMILES. Where a structure was tested more than once in an assay, its records may differ in their call. Active and inactive are the calls of the source. How the source made its calls: active means hit-call score of the fitted dose curve at least 0.9, where 1 is the maximum; inactive means score below 0.9.

Assay [1] in a line: CEETOX_H295R_ESTRADIOL: CeeTox H295R High-throughput Steroidogenesis Assay for Estradiol (AID 2283440).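 Further: estradiol secreted into medium quantified by LC-MS/MS after dansyl derivatisation.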 The conditions noted are these: actives raise or lower the signal. In a few lines: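 H295R cells pre-stimulated 48 h with 10 uM forskolin, then exposed 48 h to chemical in 0.1% DMSO. Medium estradiol quantified by MTBE extraction, dansyl derivatisation and HPLC-MS/MS; bidirectional fit versus DMSO; MTT viability required >/=70%.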

Assay [2] can be described thus: CEETOX_H295R_ESTRONE: CeeTox H295R High-throughput Steroidogenesis Assay for Estrone (AID 2283441). The conditions noted are these: actives raise or lower the signal. In short, it runs like this: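 Estrone secreted into medium quantified by LC-MS/MS after dansyl chloride derivatization, following 48 h chemical exposure (0.1% DMSO final) of forskolin-prestimulated (10 uM, 48 h) H295R cells; gain or loss fitted against DMSO; MTT viability in same wells.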

Assay [3] can be described thus: CEETOX_H295R_PROG: CeeTox H295R High-throughput Steroidogenesis Assay for Progesterone (PROG) (AID 2283442).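 On AC50: human H295R adrenal cells primed with 10 µM forskolin before dosing.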 The conditions noted are these: actives raise or lower the signal. In short, it runs like this: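 H295R adrenal cells prestimulated 48 h with 10 uM forskolin, then exposed 48 h to test chemical in 0.1% DMSO. Progesterone in medium quantified by HPLC-MS/MS after MTBE extraction; viability checked by MTT in same wells.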

Read-out in assay [4]: Tumor necrosis factor receptor superfamily member 6 (Homo sapiens) (UniProt P25445)
In words: LTEA_HepaRG_FAS: Life Technologies and Expression Analysis (LTEA) Assay for Fas cell surface death receptor (FAS) using HepaRG (AID 2283447). The settings on record: mRNA level, 48 h; actives raise or lower the signal. In short, it runs like this: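 FAS transcript level was measured by TaqMan qRT-PCR against three housekeeping genes after 48 h chemical exposure. Cells were HepaRG, 0.5% DMSO vehicle, with a top concentration of 100 uM and half-log dilutions over eight points, in duplicate.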

Read-out in assay [5]: Fatty acid synthase (Homo sapiens) (UniProt P49327)
In words: LTEA_HepaRG_FASN: Life Technologies and Expression Analysis (LTEA) Assay for Fatty Acid Synthase (FASN) using HepaRG (AID 2283448). The conditions noted are these: mRNA level, 48 h; actives raise or lower the signal. In short, it runs like this: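 FASN transcript measured by TaqMan qRT-PCR, normalised to three housekeeping genes, after 48 h chemical exposure of HepaRG cells. Eight-point half-log series from 100 uM in 0.5% DMSO, duplicates; gain or loss fitted against vehicle.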

Read-out in assay [6]: Cyclin D2 (CCND2), CCND2 (gene 894)
Nature of the assay: LTEA_HepaRG_CCND2: Life Technologies and Expression Analysis (LTEA) Assay for Cyclin D2 (CCND2) using HepaRG (AID 2283449). The conditions noted are these: mRNA level, 48 h; actives raise or lower the signal. In a few lines: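 CCND2 transcript levels, quantified by qRT-PCR and normalised to three housekeeping genes, were fitted bidirectionally against 0.5% DMSO. HepaRG cultures were dosed 48 h in duplicate with an 8-point half-log series up to 100 uM.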

Read-out in assay [7]: Cyclin Dependent Kinase Inhibitor 1A (CDKN1A), CDKN1A (gene 1026)
In words: LTEA_HepaRG_CDKN1A: Life Technologies and Expression Analysis (LTEA) Assay for Cyclin Dependent Kinase Inhibitor 1A (CDKN1A) using HepaRG (AID 2283450). The conditions noted are these: mRNA level, 48 h; actives raise or lower the signal. In short, it runs like this: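 Differentiated HepaRG cells in serum-free induction medium, exposed 48 h in duplicate to eight half-log concentrations up to 100 uM in 0.5% DMSO. mRNA measured by TaqMan qRT-PCR, normalized to ACTB, GAPDH, POLR2A; bidirectional fit versus DMSO.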

Read-out in assay [8]: Cyclin D1 (CCND1), CCND1 (gene 595)
Nature of the assay: LTEA_HepaRG_CCND1: Life Technologies and Expression Analysis (LTEA) Assay for Cyclin D1 (CCND1) using HepaRG (AID 2283451).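 On AC50: TaqMan qRT-PCR transcript level normalised to ACTB GAPDH and POLR2A housekeeping genes.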 The conditions noted are these: mRNA level, 48 h; actives raise or lower the signal. In a few lines: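 Differentiated HepaRG cells exposed 48 h in serum-free induction medium to eight half-log concentrations from 100 uM top, 0.5% DMSO, duplicates. CCND1 mRNA measured by Fluidigm TaqMan qRT-PCR, normalised to ACTB, GAPDH, POLR2A; bidirectional fit.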

Read-out in assay [9]: catalase (CAT), CAT (gene 847)
Nature of the assay: LTEA_HepaRG_CAT: Life Technologies and Expression Analysis (LTEA) Assay for catalase (CAT) using HepaRG (AID 2283452). The settings on record: mRNA level, 48 h; actives raise or lower the signal. In short, it runs like this:
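Expression of CAT was quantified by TaqMan qRT-PCR with ACTB/GAPDH/POLR2A normalization after 48 h chemical exposure of HepaRG. Eight-point half-log series, top 100 uM, in 0.5% DMSO; gain or loss fitted against vehicle.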

Read-out in assay [10]: flavin-containing dimethylaniline monooxygenases 3 (FMO3), FMO3 (gene 2328)
In words: LTEA_HepaRG_FMO3: Life Technologies and Expression Analysis (LTEA) Assay for flavin-containing dimethylaniline monooxygenases 3 (FMO3) using HepaRG (AID 2283453). The settings on record: mRNA level, 48 h; actives raise or lower the signal. In a few lines: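 FMO3 transcript quantified by TaqMan qRT-PCR against three housekeeping genes after 48 h chemical exposure of HepaRG cells. Eight-point half-log series, top 100 uM, 0.5% DMSO vehicle; phenobarbital 1mM induction control; up- or down-regulation fitted.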

Read-out in assay [11]: CFLAR gene, CFLAR (gene 8837)
In words: LTEA_HepaRG_CFLAR: Life Technologies and Expression Analysis (LTEA) Assay for CFLAR gene using HepaRG (AID 2283455). The settings on record: mRNA level, 48 h; actives raise or lower the signal. In short, it runs like this:
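Transcript level by qRT-PCR (normalized to ACTB, GAPDH and POLR2A) after 48 h chemical exposure of HepaRG cells, top concentration 100 uM with half-log steps, 0.5% DMSO vehicle, duplicates; fitted bidirectionally against DMSO baseline.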

Read-out in assay [12]: Forkhead box O3 (FOXO3), FOXO3 (gene 2309)
Nature of the assay: LTEA_HepaRG_FOXO3: Life Technologies and Expression Analysis (LTEA) Assay for Forkhead box O3 (FOXO3) using HepaRG (AID 2283459). The conditions noted are these: mRNA level, 48 h; actives raise or lower the signal. In short, it runs like this: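 FOXO3 transcript measured by qRT-PCR (normalized to ACTB, GAPDH, POLR2A) after 48 h exposure of HepaRG cells in serum-free induction medium. Duplicates, eight half-log concentrations up to 100 uM, 0.5% DMSO; gain or loss fitted against DMSO.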

Read-out in assay [13]: ABC Transporter (ABCB1), ABCB1 (gene 5243)
In words: LTEA_HepaRG_ABCB1: Life Technologies and Expression Analysis (LTEA) Assay for ABC Transporter (ABCB1) using HepaRG (AID 2283460). The conditions noted are these: mRNA level, 48 h; actives raise or lower the signal. In short, it runs like this:
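ABCB1 transcript level measured by TaqMan qRT-PCR against three housekeeping genes after 48 h chemical exposure of differentiated HepaRG cells. Top concentration 100 uM, half-log steps, eight points, 0.5% DMSO vehicle; bidirectional fit relative to DMSO.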

Read-out in assay [14]: growth arrest and DNA damage 45 (GADD45B), GADD45B (gene 4616)
Nature of the assay: LTEA_HepaRG_GADD45B: Life Technologies and Expression Analysis (LTEA) Assay for growth arrest and DNA damage 45 (GADD45B) using HepaRG (AID 2283461). The settings on record: mRNA level, 48 h; actives raise or lower the signal. In short, it runs like this:
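Differentiated human HepaRG cells in serum-free induction medium exposed 48 h in duplicate to eight concentrations, top 100 uM, half-log steps, 0.5% DMSO. GADD45B mRNA by TaqMan qRT-PCR, normalized to ACTB, GAPDH, POLR2A; bidirectional fit versus DMSO.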

Read-out in assay [15]: ABC Transporter (ABCC3), ABCC3 (gene 8714)
In words: LTEA_HepaRG_ABCC3: Life Technologies and Expression Analysis (LTEA) Assay for ABC Transporter (ABCC3) using HepaRG (AID 2283462). The settings on record: mRNA level, 48 h; actives raise or lower the signal. In short, it runs like this: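 Differentiated human HepaRG cells exposed 48 h in serum-free induction medium, 0.5% DMSO vehicle, 8-point half-log series to 100 uM in duplicate. ABCC3 mRNA by qRT-PCR, normalised to ACTB, GAPDH, POLR2A; bidirectional fit vs DMSO.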

Read-out in assay [16]: ABC Transporter (ABCB11), ABCB11 (gene 8647)
Nature of the assay: LTEA_HepaRG_ABCB11: Life Technologies and Expression Analysis (LTEA) Assay for ABC Transporter (ABCB11) using HepaRG (AID 2283463). The conditions noted are these: mRNA level, 48 h; actives raise or lower the signal. In short, it runs like this: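 ABCB11 transcript levels quantified by TaqMan qRT-PCR against three housekeeping genes after 48 h chemical exposure of HepaRG cultures. Concentrations up to 100 uM in half-log steps, 0.5% DMSO vehicle; both induction and suppression scored.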

Read-out in assay [17]: Cytochrome P450 (CYP1A1), CYP1A1 (gene 1543)
Nature of the assay: LTEA_HepaRG_CYP1A1: Life Technologies and Expression Analysis (LTEA) Assay for Cytochrome P450 (CYP1A1) using HepaRG (AID 2283454). The conditions noted are these: mRNA level, 48 h; actives raise or lower the signal. In short, it runs like this:
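Differentiated human HepaRG cells, after 48 h plating, exposed in duplicate for 48 h in serum-free induction medium to 8 half-log concentrations up to 100 uM in 0.5% DMSO. CYP1A1 mRNA by qRT-PCR, normalized to ACTB/GAPDH/POLR2A; bidirectional fit versus DMSO.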

Assay [18] in a line: CEETOX_H295R_TESTO: CeeTox H295R High-throughput Steroidogenesis Assay for Testosterone (TESTO) (AID 2283457).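 On AC50: cells exposed to chemicals for 48 h before medium collection.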 The settings on record: actives raise or lower the signal. In a few lines: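 H295R adrenal cells, passage ≤10, exposed to chemicals for 48 h. Testosterone in medium measured by MTBE extraction and HPLC-MS/MS against a 7-point standard curve. Bidirectional fit versus DMSO; MTT viability checked in the same wells.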

Fatty acid synthase (Homo sapiens), sequence (P49327 whole entry, looked up): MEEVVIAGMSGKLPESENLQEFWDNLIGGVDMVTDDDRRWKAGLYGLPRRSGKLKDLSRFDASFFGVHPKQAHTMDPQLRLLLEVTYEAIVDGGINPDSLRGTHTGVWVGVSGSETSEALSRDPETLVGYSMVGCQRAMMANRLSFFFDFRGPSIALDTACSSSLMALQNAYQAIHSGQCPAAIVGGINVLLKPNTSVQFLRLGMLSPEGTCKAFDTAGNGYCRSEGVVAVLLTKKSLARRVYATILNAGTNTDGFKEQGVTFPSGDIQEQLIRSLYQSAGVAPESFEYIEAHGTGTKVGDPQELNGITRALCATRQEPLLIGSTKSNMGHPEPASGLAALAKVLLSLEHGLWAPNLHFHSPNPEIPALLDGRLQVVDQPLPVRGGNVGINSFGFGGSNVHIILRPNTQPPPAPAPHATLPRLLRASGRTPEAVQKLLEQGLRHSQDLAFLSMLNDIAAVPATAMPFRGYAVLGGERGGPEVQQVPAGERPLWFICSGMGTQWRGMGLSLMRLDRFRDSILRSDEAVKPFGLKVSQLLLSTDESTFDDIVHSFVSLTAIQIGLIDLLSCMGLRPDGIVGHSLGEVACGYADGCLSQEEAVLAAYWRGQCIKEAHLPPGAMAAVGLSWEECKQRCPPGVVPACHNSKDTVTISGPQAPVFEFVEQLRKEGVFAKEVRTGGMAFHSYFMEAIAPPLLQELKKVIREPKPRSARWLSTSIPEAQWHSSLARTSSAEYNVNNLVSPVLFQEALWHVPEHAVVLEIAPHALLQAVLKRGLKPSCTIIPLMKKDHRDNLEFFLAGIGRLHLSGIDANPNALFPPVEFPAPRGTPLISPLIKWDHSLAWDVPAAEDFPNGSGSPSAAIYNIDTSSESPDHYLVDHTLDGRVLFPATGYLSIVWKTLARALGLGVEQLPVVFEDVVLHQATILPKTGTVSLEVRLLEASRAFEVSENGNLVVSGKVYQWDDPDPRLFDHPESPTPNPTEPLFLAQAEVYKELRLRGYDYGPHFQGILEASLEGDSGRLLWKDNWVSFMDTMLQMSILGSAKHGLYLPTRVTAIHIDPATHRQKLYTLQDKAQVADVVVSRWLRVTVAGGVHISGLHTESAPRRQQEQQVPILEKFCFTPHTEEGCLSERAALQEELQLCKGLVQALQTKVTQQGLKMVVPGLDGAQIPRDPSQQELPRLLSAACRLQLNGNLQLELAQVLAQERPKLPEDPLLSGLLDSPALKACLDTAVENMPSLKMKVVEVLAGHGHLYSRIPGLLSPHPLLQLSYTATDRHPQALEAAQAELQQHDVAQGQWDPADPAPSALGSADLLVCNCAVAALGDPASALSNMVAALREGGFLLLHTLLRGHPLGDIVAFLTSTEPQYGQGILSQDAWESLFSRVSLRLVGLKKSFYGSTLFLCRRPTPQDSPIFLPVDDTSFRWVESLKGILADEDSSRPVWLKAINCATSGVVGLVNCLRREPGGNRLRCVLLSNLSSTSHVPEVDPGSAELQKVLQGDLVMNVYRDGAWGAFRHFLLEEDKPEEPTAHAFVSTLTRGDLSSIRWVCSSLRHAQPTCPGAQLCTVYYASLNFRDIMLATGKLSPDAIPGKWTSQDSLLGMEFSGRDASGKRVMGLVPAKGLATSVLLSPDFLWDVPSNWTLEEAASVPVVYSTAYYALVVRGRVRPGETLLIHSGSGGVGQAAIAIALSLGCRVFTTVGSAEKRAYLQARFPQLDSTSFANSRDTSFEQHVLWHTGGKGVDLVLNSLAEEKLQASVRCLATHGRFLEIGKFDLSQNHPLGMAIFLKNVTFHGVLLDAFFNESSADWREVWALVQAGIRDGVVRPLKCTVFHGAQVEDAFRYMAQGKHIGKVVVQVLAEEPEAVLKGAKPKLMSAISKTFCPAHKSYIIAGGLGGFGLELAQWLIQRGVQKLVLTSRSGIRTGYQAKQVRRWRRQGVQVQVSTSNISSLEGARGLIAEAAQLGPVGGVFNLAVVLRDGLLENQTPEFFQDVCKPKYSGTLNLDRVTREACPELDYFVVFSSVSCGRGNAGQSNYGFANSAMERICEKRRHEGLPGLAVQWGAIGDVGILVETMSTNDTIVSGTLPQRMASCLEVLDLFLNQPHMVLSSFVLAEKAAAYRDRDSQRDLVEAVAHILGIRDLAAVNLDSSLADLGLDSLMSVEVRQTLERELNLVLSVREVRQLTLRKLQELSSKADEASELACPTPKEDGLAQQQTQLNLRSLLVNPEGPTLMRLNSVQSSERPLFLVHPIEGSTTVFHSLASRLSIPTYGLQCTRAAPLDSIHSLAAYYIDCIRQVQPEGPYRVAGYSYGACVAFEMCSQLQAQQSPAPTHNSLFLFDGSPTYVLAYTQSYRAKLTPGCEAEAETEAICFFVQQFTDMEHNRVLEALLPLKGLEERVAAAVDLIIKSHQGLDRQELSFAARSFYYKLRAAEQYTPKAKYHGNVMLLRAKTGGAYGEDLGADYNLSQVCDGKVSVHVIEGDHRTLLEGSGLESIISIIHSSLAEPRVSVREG

Usually AC50 stands for the concentration at which the activity in the assay is half-maximal. As to `CCCCOC(=O)[C@@H](C)Oc1ccc(Oc2ccc(C(F)(F)F)cn2)cc1`, the result in assay [1], in assay [2], in [3], in assay [4], in assay [5] and in assay [6] was inactive. The molecule was classed as inactive in assay [7], in assay [8], in assay [9], in assay [10], in assay [11] and in [12]. The call in assay [13], in assay [14] and in assay [15] was inactive. Besides, the AC50 in assay [16] is 20.6 µM (active).

For `C#CCOC(=O)[C@@H](C)Oc1ccc(Oc2ncc(Cl)cc2F)cc1`, the result in assay [1], in assay [2], in [4], in assay [7], in assay [8] and in assay [10] was inactive. For the same molecule, the molecule was called inactive in [11], in assay [12], in assay [13], in assay [14] and in assay [15]. The half-maximal activity concentration (AC50) was 9.01 µM (active) in assay [3], 13.3 µM (active) in assay [5], 33 µM (active) in assay [17] and 5.03 µM (active) in assay [16].

Take `CC(C)(c1ccc(O)cc1)c1ccc(O)cc1`: the outcome in assay [1], in [2], in assay [3], in assay [4], in assay [5] and in [6] was inactive. Moreover, the result in [7], in assay [8], in assay [10], in [11], in assay [18] and in assay [12] was inactive. Further, the call in assay [13], in [14] and in assay [16] was inactive. The results for the AC50 in assay [18] and in assay [13] were 3.57 µM (active) and 50 µM (active), respectively.

Regarding `Oc1ccc(C(c2ccc(O)cc2)C(Cl)(Cl)Cl)cc1`, the AC50 was 0.848 µM (active) in [3]; 88.8 µM (active) in assay [5]; 89.2 µM (active) in assay [8]; 94 µM (active) in [10]; 82.9 µM (active) in [12]; 93.8 µM (active) in [14]. The molecule was called inactive in [4], in assay [6], in assay [7], in assay [17], in assay [11] and in assay [13].

Turning to `CN(C)C(=O)Nc1ccc(Cl)c(Cl)c1`, the call in [3], in assay [4], in [6], in assay [7], in assay [9] and in assay [11] was inactive. Also, in assay [13], the result was inactive. Further, the AC50 in assay [5] was 20.3 µM (active); in assay [8], 50 µM (active); in assay [10], 50 µM (active); in assay [18] it was 28.1 µM (active); in assay [12], 22.2 µM (active); in assay [14] it was 66.5 µM (active). Further, the AC50 in assay [16] was 50 µM (active).

As to `CCNc1nc(N)nc(Cl)n1`, the call in assay [3], in assay [4], in assay [5], in [6], in assay [7] and in [8] was inactive. The outcome in [10], in assay [11], in [12], in assay [13], in assay [14] and in assay [16] was inactive.
